This passage reports AC50 and outcome results from PubChem BioAssay (EPA / NIEHS).

Structures are written as SMILES. Active and inactive are the calls of the source. The calls were made as follows: active = hit-call score of the fitted dose curve at least 0.9, where 1 is the maximum; inactive = score below 0.9.

As usually defined, the AC50 is the midpoint of the concentration-response curve, whichever way the signal moves.

Chain of CCAAT/enhancer-binding protein beta (Homo sapiens) (P17676 whole entry, looked up): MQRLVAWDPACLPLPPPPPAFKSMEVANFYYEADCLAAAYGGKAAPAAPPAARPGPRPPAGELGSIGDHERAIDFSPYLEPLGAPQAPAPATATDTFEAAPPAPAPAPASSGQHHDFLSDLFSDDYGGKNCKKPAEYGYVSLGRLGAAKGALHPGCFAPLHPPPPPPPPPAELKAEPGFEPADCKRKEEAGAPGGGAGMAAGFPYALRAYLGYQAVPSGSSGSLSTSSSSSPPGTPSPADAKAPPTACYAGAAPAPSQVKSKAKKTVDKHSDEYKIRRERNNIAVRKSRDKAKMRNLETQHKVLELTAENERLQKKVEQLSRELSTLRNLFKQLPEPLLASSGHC

In the assay the target is CCAAT/enhancer-binding protein beta (Homo sapiens) (UniProt P17676). Description: ATG_C_EBP_CIS: Attagene CIS-FACTORIAL HepG2 Assay for human CCAAT/Enhancer Binding Protein (C/EBP) beta (AID 2282927). Particulars: HepG2 Attagene cis-factorial transcription factor reporter; actives raise or lower the signal. On the procedure:
ATG_CIS is a cell-based, multiplexed-readout assay that uses HepG2, a human liver cell line, with measurements taken at 24 hours after chemical dosing in a 24-well plate.ATG_C_EBP_CIS is one of 52 assay component(s) measured or calculated from the ATG_CIS assay. It is designed to make measurements of mRNA induction, a form of inducible reporter, as detected with fluorescence intensity signals by Reverse transcription polymerase chain reaction (RT-PCR) and Capillary electrophoresis technology.Data from the assay component ATG_C_EBP_CIS was analyzed into 1 assay endpoint. This assay endpoint, ATG_C_EBP_CIS, was analyzed with bidirectional fitting relative to DMSO as the negative control and baseline of activity. Using a type of inducible reporter, measures of mRNA for gain or loss-of-signal activity can be used to understand the reporter gene at the transcription factor-level as they relate to the gene CEBPB. Furthermore, this assay endpoint can be referred to as a primary readout, because this assay has produced multiple assay endpoints where this one serves a reporter gene function. To generalize the intended target to other relatable targets, this assay endpoint is annotated to the dna binding intended target family, where the subfamily is basic leucine zipper.
Human liver HepG2 cells are transiently transfected with multiple reporter transcription units (MRTUs) in 6-well plates using FuGene 6 reagent (Roche; 3 ml FuGene/1 mg DNA). The MRTU constructs are regulated by a cis-regulating element (promoter). […] A major difference between the CIS and TRANS system is that in CIS activities of endogenous TFs are measured, whereas the TRANS assay evaluates changes in activities of exogenous, chimeric NR-Gal4 proteins. […] At the end of 24 hour incubation, total RNA was isolated using TriZol reagent (Invitrogen). The isolated RNA is then reverse-transcribed using oligo(dT) primer and Mo-MLV reverse transcriptase (Invitrogen) with DNAse I (Ambion) treatment for 30 min. The one-tenth of the produced cDNA was amplified by PCR using Taq DNA polymerase (Invitrogen) and two reporter sequence-specific primers. The PCR products were fluorescently labeled by primer extension with 6-arboxyfluorescein (6-FAM) 5'-labeled reporter sequence-specific primer (2 min at 95 C, 20 s at 68 C and 10 min at 72 C) and these products were digested with 5U of HpaI (New England Biolabs) for 2h at 37 C. The fragments were purified using Qiaquick PCR columns (Qiagen), analyzed on an ABI 3130xL genetic analyzer (Applied Biosystems) with peak positions identified by using a set of X-rhodamine (ROX)-labeled MapMarker1000 molecular weight standards (BioVentures). The raw capillary electrophoresis data was processed using Attagraph software (Attagene).
Turning to `COP(=S)(OC)SCn1nnc2ccccc2c1=O`, the AC50 was 6.88 µM (active).

`COC(=O)c1c(C(F)F)nc(C(F)(F)F)c(C2=NCCS2)c1CC(C)C`: the AC50 is 0.682 µM (active). In the case of `Nc1cnn(-c2ccccc2)c(=O)c1Cl`, the outcome was inactive. Turning to `CCN(CC)C(=O)C(C)Oc1cccc2ccccc12` (stereo not given), the AC50 was 1.2 µM (active). `COc1ccc(-c2ccccc2)cc1NNC(=O)OC(C)C`: the outcome was inactive. As to `O=C(Nc1ccccc1-c1ccc(Cl)cc1)c1cccnc1Cl`, the AC50 is 10.3 µM (active). Consider `CC(C)NC(=O)N1CC(=O)N(c2cc(Cl)cc(Cl)c2)C1=O`, for which the result was inactive. Consider `Cc1c(COC(=O)[C@@H]2[C@H](/C=C(\Cl)C(F)(F)F)C2(C)C)cccc1-c1ccccc1`, for which the outcome was inactive. As for `Nc1c(Cl)c(F)nc(OCC(=O)O)c1Cl`, the outcome was inactive.

Regarding `CCOc1nc(C(Cl)(Cl)Cl)ns1`, the result was inactive. For the molecule `COCC(=O)N(c1c(C)cccc1C)C(C)C(=O)OC` (stereo not given), the outcome was inactive. Take `COc1cc(OC)nc(NC(=O)NS(=O)(=O)c2ncccc2OCC(F)(F)F)n1`: the outcome was inactive.

As for `CCSC(=O)N1CCCCCC1`, the outcome was inactive. Turning to `CN=C=S`, the AC50 is 15.4 µM (active). As to `CCCCC(C#N)(Cn1cncn1)c1ccc(Cl)cc1` (stereo not given), the result was inactive.

For the molecule `CCNC(=O)NC(=O)C(C#N)=NOC`, the result was inactive. Same read-out and setting: for `Cn1c(-c2ccccc2)cc(-c2ccccc2)[n+]1C` the value was “inactive”; for `CCOP(=O)(OCC)Oc1nc(Cl)c(Cl)cc1Cl`, “inactive”; for `CN/C(=N\[N+](=O)[O-])NCc1cnc(Cl)s1`, “inactive”. Consider `N#CN=C1SCCN1Cc1ccc(Cl)nc1`, for which the result was inactive.

As for `CCOP(=S)(OCC)Oc1nc(Cl)n(C(C)C)n1`, the outcome was inactive. For the molecule `CCCCC(O)(Cn1cncn1)c1ccc(Cl)cc1Cl` (stereo not given), the result was inactive. Still for that read-out and setting: for `Cc1ccc(N=CN(C)C=Nc2ccc(C)cc2C)c(C)c1` the value was “inactive”; for `OC(c1ccc(Cl)cc1)(c1ccc(Cl)cc1)C(Cl)(Cl)Cl`, “inactive”; for `CCNP(=S)(OC)O/C(C)=C/C(=O)OC(C)C` (stereo not given), “inactive”. Take `CCC(C)n1c(=O)[nH]c(C)c(Br)c1=O` (stereo not given): the outcome was inactive. As to `CCOc1nc(F)cc2nc(S(=O)(=O)Nc3c(Cl)cccc3Cl)nn12`, the result was inactive. The same measure, in the same setting: the value for `CC1(C)C(C=C(Cl)Cl)C1C(=O)OC(C#N)c1cccc(Oc2ccccc2)c1` (stereo not given) was “inactive”; that for `COCC(C)N(C(=O)CCl)c1c(C)csc1C` (stereo not given) was “inactive”; that for `O=P(O)(O)CCCl` was “inactive”.

On to `COP(=O)(OC)O/C(C)=C/C(=O)N(C)C`, for which the outcome was inactive. For the molecule `N#Cc1c(Cl)cccc1Cl`, the result was inactive. The same measure, in the same setting: for `COP(=S)(OC)Oc1ccc([N+](=O)[O-])c(C)c1` the value was “inactive”; for `CC(C)C1(C)N=C(c2ncccc2C(=O)O)NC1=O` (stereo not given), “inactive”; for `C=CCOC(=O)C(C)(C)OC(=O)c1cc(-n2c(=O)cc(C(F)(F)F)n(C)c2=O)ccc1Cl`, “inactive”. The same measure, in the same setting: for `CC(C)N1C(=O)c2ccccc2NS1(=O)=O` the value was “inactive”; for `CC(C)=CC1C(C(=O)OCc2coc(Cc3ccccc3)c2)C1(C)C` (stereo not given), “inactive”.

On to `CC(C)N1C(=O)N(c2ccccc2)CSC1=NC(C)(C)C`, for which the result was inactive. Take `O=C(O)c1c(Cl)ccc2cc(Cl)cnc12`: the outcome was inactive.

With `Cc1nc(N(C)C)nc(OC(=O)N(C)C)c1C`, the result was inactive.
